# Compounds with a hit are over-represented: about 12% of the library has one in this group of screens.
# JMJD2A Tudor = qHTS Assay for Inhibitors of JMJD2A-Tudor Domain | Lysine-specific demethylase 4A (Homo sapiens), O75164 | AlphaScreen JMJD2A-Tudor / H3K4me3 peptide binding | Potency, µM (highest dose often 114 µM), inactives show at the highest dose activity change, negative = inhibition, most hits filed as inhibitors | 4.4% of 390,000 active; note: % is set by controls: 0 for no effect and ±100 for the full control effect; nearly all actives have a fitted effect of over 50% in size
# HP1b chromo inh = HTS for Inhibitors of HP1-beta Chromodomain Interactions with Methylated Histone Tails; AlphaScreen HP1-beta / biotin-H3K9me3 peptide binding; Potency, µM (series often up to 114 µM), inactives show top-dose activity change, negative = inhibition, usual class: inhibitors; 0.56% of 390,000 active; AID 540317, 2011; note: nearly all actives have a fitted effect of over 70% in size
# Target sequence (P83916 whole entry, looked up): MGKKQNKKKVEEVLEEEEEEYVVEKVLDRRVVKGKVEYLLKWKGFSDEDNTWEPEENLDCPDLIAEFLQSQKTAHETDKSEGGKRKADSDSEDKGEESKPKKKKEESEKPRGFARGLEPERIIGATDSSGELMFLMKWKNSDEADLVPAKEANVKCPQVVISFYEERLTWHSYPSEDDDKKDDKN
#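 HP1-beta protein (50 nM final) preincubated 30 min at room temperature with biotinylated H3(1-18)K9me3 peptide (50 nM) in PBS pH 7.4, 0.01% Tween-20, then compound added for 30 min. AlphaScreen streptavidin donor/nickel chelate acceptor beads (10 ug/mL final), 30 min dark, luminescence read.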
# BAZ2B block = qHTS Assay for Inhibitors of BAZ2B | 4.4% of 360,000 active | Bromodomain adjacent to zinc finger domain protein 2B (Homo sapiens), Q9UIF8 | AlphaScreen BAZ2B-H3K14Ac peptide displacement | Potency, µM (doses to about 114 µM), for the others: at the highest dose activity change, negative = inhibition, usual class: inhibitors; note: % is set by controls: 0 for no effect and ±100 for the full control effect; nearly all actives have a fitted effect of over 60% in size
#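 AlphaScreen displacement: compounds (up to 110uM) incubated 30 min at room temperature with a preformed 50 nM BAZ2B/50 nM biotinylated H3K14Ac peptide complex in PBS pH 7.4 with Tween-20. Donor and acceptor beads at 10 ug/mL final added, 20 min light-protected before reading.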
# G9a inh = qHTS Assay for Inhibitors of Histone Lysine Methyltransferase G9a; Histone-lysine N-methyltransferase EHMT2 (Homo sapiens), Q96KQ7; G9a H3K9 monomethylation, AlphaScreen, 2 h; Potency, µM (series often up to 102 µM), inactives show top-dose activity, negative = inhibition, hits mostly inhibitors; 8.8% of 350,000 active; note: % is set by controls: 0 for no effect and ±100 for the full control effect; nearly all actives have a fitted effect of over 75% in size
#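 Quantitative HTS format: methyltransferase activity on a biotin-tagged H3K9 peptide is measured by AlphaScreen, using a rabbit anti-monomethyl-H3K9 antibody with streptavidin donor and anti-IgG acceptor beads. Final levels are 20 nM enzyme, 500 nM peptide, 20 uM SAM; 2 h RT.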
# Sfp PPTase inh = qHTS Assay for Inhibitors of Bacillus subtilis Sfp phosphopantetheinyl transferase (PPTase) | Biochemical Sfp PPTase activity, qHTS | Potency, µM, for the others: largest response in the series, negative = inhibition, actives largely listed as inhibitors | 3.5% of 310,000 active | AID 1490, 2009;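 note: the enzyme is Sfp with the accession as filed and its product quenches rhodamine fluorescence; 0% = enzyme reaction without inhibitor and -100% = no enzyme wells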
#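 Step 1, compound plus 15 nM Sfp-PPTase, 15 min, room temperature. Step 2, add rhodamine-CoA (5 uM) and BHQ-2-YbbR (12.5 uM). Step 3, read 525/598 nm fluorescence at 0 and 30 min.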
# An asterisk follows results filed as active; ? = inconclusive; · = not tested or not shown; [ ] = remark or other dose. Calls come from the whole dose curve; as a rule, active = well fitted curve in the direction sought with a large enough effect; inconclusive = small, poorly fitted or top-dose-only effect, or another doubt; inactive = no such curve, though single readings can be large; an effect the other way counts as inactive or inconclusive. Potency is the fitted concentration of half-maximal effect.
SMILES,JMJD2A Tudor,HP1b chromo inh,BAZ2B block,G9a inh,Sfp PPTase inh
COc1ccc(C(=S)N2CCOCC2)cc1OC(=O)c1cccc([N+](=O)[O-])c1,?,-4%,-3%,-2%,20%
CC(=O)Nc1ccc(C(=O)N/N=C/c2cc(Br)cc(Br)c2O)cc1,56µM*,?,0%,4%,17%
COc1ccc(OC)c(C2CC(=O)N3CN(c4cccc(Cl)c4C)CSC3=C2C#N)c1 (configuration not stated),18µM*,?,32µM*,1.4µM*,3.5µM*
Cc1nn(CCC(=O)NNC(=S)Nc2ccc([N+](=O)[O-])cc2)c(C)c1[N+](=O)[O-],-33%,-2%,-26%,8.9µM*,-15%
O=S(=O)(Nc1cc(C(F)(F)F)ccc1N1CCOCC1)c1ccccc1,-1%,55%,1%,3%,26%
Cc1cc(/C=C2\SC(=S)NC2=O)cc(C)c1O,-31%,-6%,?,40µM*,13%
Cc1nccn1CC(O)COC1CCCCC1 (configuration not stated),18µM*,?,32µM*,?,-6%
Cc1ccc(-c2nnn(CC(=O)N(Cc3ccc(F)cc3)C(C(=O)NC3CCCC3)c3ccncc3)n2)o1 (configuration not stated),-15%,25%,2%,?,40µM*
COc1ccc(CCNC(=O)c2ccc3nc(-c4ccco4)c(-c4ccco4)nc3c2)cc1OC,?,?,50µM*,?,10µM*
O=C1c2ccccc2C(=O)N1c1ccc2ccccc2n1,-12%,·,·,·,·
Cn1c(CNC(=O)OC(C)(C)C)n[nH]c1=S,?,17%,-14%,7%,6%
FC(F)(F)c1ccc(-n2cnc3ccccc32)nc1,1%,39%,9%,6%,0%
Cc1ccc(-c2cn(-c3ccccc3)c(=S)[nH]2)cc1C,?,?,32µM*,45µM*,-24%

# Bioassay records as filed in PubChem.
